# Sampled rows, rich in hits. Any-hit rate of the full collection: about 3.2%.
# PAX8 inh HTS = inhibitors of PAX8-driven TPO luciferase reporter, primary screen, RMG-I cells, single concentration | SteadyGlo, 24 h | inhibition, % at 12.6 µM | 1.2% of 360,000 active | AID 652154, 2013;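 active = mean replicate inhibition at least 60% with every replicate also reaching 60%; inconclusive = only one of the two criteria is met; inactive = mean below 60% and not all replicates reaching 60%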;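 also: luciferase light reporting Pax8 driven TPO promoter activity; plate controls were median of neutral control wells for no effect and mitoxantrone controls for full effect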
# TWEAK Fn14 block = inhibitors of TWEAK-Fn14 signaling, primary screen, luciferase reporter cells, uHTS; TWEAK-stimulated Fn14 reporter cells, luciferase luminescence, 8 h; inhibition, % at 10 µM; 2% of 360,000 active; in the data active = inhibition above about 50%
# TROY signal inh = inhibitors of TROY-driven NF-kB signaling, primary screen, Q293 LMP1-TROYcd cells, NF-kB luciferase, uHTS; Q293 LMP1-TROYcd NF-kB luciferase reporter, 4 h; inhibition, % at 10 µM; 0.98% of 360,000 active;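 active = compounds whose plate-normalised and pattern-corrected inhibition of the luciferase reporter signal at the single screening dose is 50% or more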
# LGR2 inh = inhibitors of bursicon-induced LGR2 CRE-luciferase signal, primary screen, cell-based, HEK293, CRE-luciferase reporter, bursicon stimulation | inhibition, % at 9.99 µM | bursicon-stimulated, 4 h | 0.35% of 380,000 active | AID 720647, 2013;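 active = drop in luminescence signal, shown as inhibition above about 50% in the replicate tests, limit read from the data, passing the limit was not always enough; inconclusive = probably only some replicates passing the limit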;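 also: agonist challenge used bursicon conditioned medium at about half maximal strength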
# EWS-Fli block = EWS/Fli-driven NR0B1 reporter inhibitors, primary screen, A673 cells, NR0B1 luciferase, luminescence, MLPCN library; viability-normalised; inhibition, % at 12.6 µM; 0.67% of 350,000 active; AID 651661, 2012;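 active = mean inhibition of at least 50% after viability correction, with every replicate also passing that limit; inconclusive = mean reaches 50% but only one of two replicates passes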;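 also: firefly luciferase signal divided by Alamar Blue viability fluorescence both relative to DMSO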
# EBV LMP1 NFkB = EBV LMP1-driven NF-kappaB luciferase reporter inhibitors, primary screen, cell-based, luminescence, single point | LMP1-induced NF-kappaB luciferase reporter cells | inhibition, % at 12.5 µM | 0.69% of 350,000 active | AID 504558, 2011; in the data active = inhibition above about 41%; inconclusive = no clear call, values can overlap the other calls;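 also: 0% = neutral control wells and 100% = reference inhibitor control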
# An asterisk follows results filed as active; ? = inconclusive; . = no result given.
SMILES,PAX8 inh HTS,TWEAK Fn14 block,TROY signal inh,LGR2 inh,EWS-Fli block,EBV LMP1 NFkB
Cc1oc(=O)c(NC(=O)c2ccccc2)cc1C(N)=O,12.7,-19.2,1.4,4.8,-12.8,-11.1
Cc1cc(C(=O)COc2cccc([N+](=O)[O-])c2)c(C)n1C1CC1,-108.1,-10.8,-33.4,.,-126.2,-37.6
C[C@@H]1CN([C@@H](C)CO)C(=O)c2cc(NS(=O)(=O)c3ccccc3)ccc2O[C@@H](C)CCCCO[C@@H]1CN(C)C(=O)Nc1cccc2ccccc12,-1.0,.,.,21.1,12.5,.
COc1ccc(-c2cc(C(F)F)n3ncc(C(=O)N4CCc5ccccc54)c3n2)cc1,-16.0,8.4,14.7,-12.8,57.2*,19.1
Cc1ccccc1CS(=O)(=O)c1ncc(Cl)c(C(=O)Nc2ccc(F)cc2)n1,30.5,82.0*,78.0*,21.7,56.4*,52.1*
Cc1ccc(S(=O)(=O)N2CCN(C(=O)C3CCN(c4ncnc5sc(C)c(C)c45)CC3)CC2)c(C)c1,42.1,50.6*,41.8,19.7,38.2,18.4
CCOC(=O)c1c(NC(=O)c2nn(CC)cc2Br)sc2c1CCCCC2,.,-13.3,-18.4,.,.,25.2
CC1=C([N+](=O)[O-])C(c2cccc(Br)c2)C2=C(N1)c1ccccc1C2=O (stereo not drawn),84.6*,2.1,-10.9,.,.,-3.7
O=C(Oc1c(Cl)cc(Cl)c2cccnc12)c1cccs1,52.3,108.6*,14.5,.,.,8.1
Cc1ccnc(NC(=O)Nc2cccc(F)c2)c1,.,65.9*,-19.0,.,.,-9.4
CC(C)n1cnc2c(NCc3ccc(S(N)(=O)=O)cc3)nc(NCc3ccc(S(N)(=O)=O)cc3)nc21,-3.7,-12.3,-8.2,6.3,-0.5,-1.3
Cc1cc2ccccc2cc1C(=O)c1ccccc1,-8.0,-28.6,-29.1,-2.2,-22.2,-0.7
COc1ccccc1-c1ccc2c(c1)[C@H]1[C@H](CCN1C(=O)C1CCCC1)[C@H](CO)N2,.,.,.,.,-4.1,.
CC1CC2(CCCC2)Nc2ccc(F)cc21 (stereo not drawn),6.3,48.0,15.1,26.0,4.7,-12.3
CO[C@@H]1CN(C)C(=O)c2ccc(NC(=O)NC(C)C)cc2OC[C@H](C)N(C(=O)C2CCC2)C[C@H]1C,.,.,.,6.9,-2.6,.
CCCCNC(=O)c1sc2nc(C)cc(COC)c2c1-n1cccc1,5.0,-10.0,1.6,.,.,4.1
O=C(NCCc1ccc(Cl)cc1)C1CCC(=O)N1Cc1ccccc1Cl (stereo not drawn),.,-17.3,7.7,.,.,-1.4
C=CCNc1nc(NCCOC)c2sc(-c3ccccc3)cc2n1,-13.4,-16.1,-25.4,-25.3,-4.9,.
O=C(NCCN1CCN(c2ccccc2F)CC1)c1ccc2nc3ccccc3c(=O)n2c1,-19.2,67.1*,21.5,-7.4,-22.2,-0.3
O=C1C(=O)N(CCN2CCOCC2)C(c2ccccn2)/C1=C(/O)c1ccc(F)cc1 (stereo not drawn),-13.3,-2.1,2.6,.,.,0.6
O=C(N[C@@H]1CC[C@@H](CCn2cc(-c3ccc(F)cc3)nn2)O[C@@H]1CO)c1cnccn1,1.7,.,.,-2.2,4.6,.
Nc1ccccc1NC(=O)c1ccccc1,6.9,-27.8,-39.2,.,.,44.4*
O=C1S/C(=C\c2ccc(O)c([N+](=O)[O-])c2)C(=O)N1Cc1cccc([N+](=O)[O-])c1,-0.1,53.0*,59.1*,9.7,-2.7,4.4
Cc1cc(/C=C(\C#N)C(=O)Nc2ccc(Cl)cc2)c(C)n1-c1ccc(N2CCOCC2)c([N+](=O)[O-])c1,4.1,42.5,3.3,39.1,10.1,29.2
O=C(N/N=C\c1ccc([N+](=O)[O-])s1)c1cncc(Br)c1,86.1*,52.6*,14.3,.,-5.8,12.7
SMILES,PAX8 inh HTS,TWEAK Fn14 block,TROY signal inh,LGR2 inh,EWS-Fli block,EBV LMP1 NFkB
CC(=O)c1cccc(-c2ccnc3c2CC(C(=O)NCC2CC2)O3)c1 (stereo not drawn),11.6,3.9,10.8,-3.2,16.2,.
C[C@H](CO)N1C[C@H](C)[C@H](CN(C)C(=O)C2CCCCC2)OCCCC[C@H](C)Oc2ccc(NC(=O)NC3CCCCC3)cc2C1=O,-0.8,.,.,5.3,-3.1,.
CN1C(=O)c2cc(NC(=O)C3CCCC3)ccc2OC[C@@H]2O[C@H](CC(=O)NCCc3ccncc3)CC[C@H]21,-12.0,.,.,-13.0,4.8,.
C[C@@H]1CN([C@H](C)CO)C(=O)c2cc(C#CC3CCCCC3)cnc2O[C@@H]1CN(C)Cc1cncnc1,.,.,.,-10.2,-29.2,.
COc1ccc(N=C2NN=C(c3ccc4c(c3)OCCO4)CS2)cc1,.,6.9,7.4,.,.,-28.6
C[C@@H]1CN([C@H](C)CO)C(=O)c2cc(NS(=O)(=O)c3ccc(F)cc3)ccc2O[C@H]1CN(C)CC1CC1,-8.5,.,.,9.4,.,.
Fc1ccc(CSc2nncn2NCc2ccccc2)cc1,13.2,76.8*,49.0,.,.,-1.3
O=c1c2ccccc2cnn1Cc1ccc(Cl)c(Cl)c1,25.9,-11.5,-28.3,-12.9,-6.9,-1.6
CC(=O)N1CCc2cc(S(=O)(=O)C(C)CC(=O)NCc3ccco3)ccc21 (stereo not drawn),4.9,1.1,-13.8,56.4*,5.6,3.7
Cc1ccc(S(=O)(=O)Nc2ccc(NC(=O)Nc3cccc(C(F)(F)F)c3)cc2)cc1,46.4,85.9*,40.7,13.7,12.7,-5.7
Cc1ccc(C)c(C(=O)CN2C(=O)c3ccccc3S2(=O)=O)c1,.,60.1*,27.0,.,.,14.4
COc1cccc(-c2ccc([C@H]3[C@@H](C#N)N(C(=O)Cc4ccncc4)[C@@H]3CO)cc2)c1,-31.8,.,.,-0.7,-10.4,.
Cc1nc(NCCc2ccccc2)c2oc3ccccc3c2n1,-20.9,51.7*,30.5,.,.,-3.2
COc1ccc(-n2nc(C(=O)c3cccs3)cc(-c3nc4ccccc4[nH]3)c2=N)cc1,-4.2,-46.3,-17.9,.,.,59.0*
C[C@@H]1CCCCO[C@H](CN(C)Cc2ccc(Cl)c(Cl)c2)[C@@H](C)CN([C@H](C)CO)C(=O)c2cc(NC(=O)CCCCCC(=O)Nc3ccccc3N)ccc2O1,73.5*,.,.,4.4,9.1,.

# Source: PubChem BioAssay
